Records with an inconclusive call do not appear. A call without a number means that no potency is given here. The source made the active and inactive calls. The call rests on the fitted dose curve; in most records, active means well fitted cell-killing curve with a large enough effect; inconclusive means small, poorly fitted or top-dose-only effect, or effect the other way; inactive means flat fitted curve, though single readings scatter.
Potency means the concentration at half of the fitted maximal effect.

The nature of this assay: S16 Schwann cell viability assay (CellTiter-Glo assay) (AID 624031). Further: nearly all actives have a fitted effect of over 70% in size. As to conditions: S16 rat Schwann cells viability, 24 h; series mostly up to 57.5 µM. The gist of the method:
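Concentration-effect curves come from CellTiter-Glo luminescence of S16 rat Schwann cells after 24 h compound exposure. Each reading was normalized to DMSO wells (0%) and wells without cells, and curves were ranked by r2 and response magnitude.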
With `CCCCC[C@H](O)/C=C/[C@@H]1[C@@H](C/C=C\CCCC(=O)O)[C@@H](O)C[C@H]1O`, the Potency result was “inactive”.

Regarding `COc1cc(/C=C/C(=O)N2CCN(CC(=O)N3CCCC3)CC2)cc(OC)c1OC`, the Potency entry was “inactive”.

In the case of `CC1(C)S[C@@H]2[C@H](NC(=O)[C@H](NC(=O)N3CCN(S(C)(=O)=O)C3=O)c3ccccc3)C(=O)N2[C@H]1C(=O)O`, the Potency entry was “inactive”.

Turning to `N=c1ccn2c(n1)O[C@H]1[C@H](O)[C@@H](CO)O[C@H]12`, the Potency entry is “inactive”.

Regarding `Nc1ccc(C(=O)O)c(O)c1`, the Potency entry is “inactive”.

Consider `Cc1ccc(O)c(-n2nc3ccccc3n2)c1`, for which the Potency entry was “inactive”.

As for `COc1cc2c3cc1Oc1cc(ccc1O)C[C@@H]1c4c(cc(OC)c(O)c4Oc4ccc(cc4)C[C@@H]3N(C)CC2)CC[N+]1(C)C`, the Potency result was “inactive”.

Take `Oc1c(Br)cc(Br)c2cccnc12`: the Potency result was “inactive”.

With `CC1(C)[C@@H](O)CC[C@]2(C)[C@H]3C(=O)C=C4[C@@H]5C[C@@](C)(C(=O)O)CC[C@]5(C)CC[C@@]4(C)[C@]3(C)CC[C@@H]12`, the Potency result was “inactive”.

For `CCOC(=O)c1ccccc1O`, the Potency result is “inactive”.

Turning to `Cc1ccccc1CNc1ncnc2c1ncn2C1OC(CO)C(O)C1O` (stereo unspecified), the Potency entry is “inactive”.

Regarding `O=C1CN(/N=C/c2ccc(-c3ccc([N+](=O)[O-])cc3)o2)C(=O)N1`, the Potency result is “inactive”.

Turning to `[O-][n+]1ccccc1SSc1cccc[n+]1[O-]`, the Potency was 12.8 µM (active).

On to `NC(=O)C(c1ccccc1)(c1ccccc1)[C@@H]1CCN(CCc2ccc3c(c2)CCO3)C1`, for which the Potency entry is “inactive”.

As to `CCC1C(=O)OCC1Cc1cncn1C` (stereo unspecified), the Potency entry is “inactive”.

Turning to `Cc1[nH]cnc1CN1CCc2c(c3ccccc3n2C)C1=O`, the Potency result is “inactive”.

These data come from PubChem BioAssay (NCATS).
